The source made the active and inactive calls.
Columns and labels:
[1] = test system: PRMT1 (protein arginine N-methyltransferase 1); experiment: PRMT1 binders on small-molecule microarrays, primary screen, biochemical, small-molecule microarray, 635 nm fluorescence (AID 1088); settings: small-molecule microarray binding, higher = more signal;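 note: binding of Prmt1 protein to compounds spotted on small-molecule microarray slides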
[2] = yeast growth modulation, basal conditions, primary screen, YJM789 clinical isolate, OD600, 24 h (AID 1089);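 note: growth of clinical yeast isolate S. cerevisiae YJM 789 seeded 1000 cells per well; test concentration not given here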; settings: S. cerevisiae YJM789 growth, higher = more signal, called active from +8 up or from −8 down
[3] = fission yeast growth modulation, primary screen, strain 972, OD600, 24 h, no modulator (AID 1090);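 note: basal condition with compound alone and no growth modifier present; test concentration not given here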; settings: S. pombe 972 growth, higher = more signal, called active from +8 up or from −8 down
[4] = S. cerevisiae growth modulation with rapamycin, primary screen, strain BY4716, OD600, 96 h (AID 1091); settings: higher = more signal, called active from +8 up or from −8 down; note: test concentration not given here
[5] = target: Torsin-1A-interacting protein 2 (Homo sapiens) (UniProt Q8NFQ8); experiment: LULL1 binders on small-molecule microarray, primary screen, cell lysate, human LULL1 lysate, 635/667 nm fluorescence (AID 1092); settings: hLULL1 lysate binding, 635 nm fluorescence, higher = more signal;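 note: probe is lysate of COS7 cells overexpressing human LULL1; score merges per-feature 667 nm fluorescence with signal-to-noise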
[6] = E. coli growth modulation, two-sided OD650, primary screen, E. coli filamentation project, strain DRC41, 24 h (AID 1093); settings: OD650, 24 h, higher = more signal, called active from +8 up or from −8 down;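 note: MC1000 strain lacking acrAB efflux and sulA so SOS filamentation is blocked; test concentration not given here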
[7] = small-molecule microarray binders of probe aLefty2, primary screen, biochemical, biotinylated probe, 635/667 nm fluorescence (AID 1094); settings: higher = more signal;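 note: score merges spot fluorescence near 667 nm with spot signal-to-noise ratio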
[8] = test system: Noggin (protein binding on small-molecule microarray); experiment: Noggin binders on small-molecule microarray, primary screen, biochemical, 635/667 nm fluorescence (AID 1095); settings: 635 nm fluorescence, higher = more signal;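 note: score merges 667 nm feature fluorescence with signal to noise over triplicate slides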
[9] = target: Neurogenic locus notch homolog protein 3 (Homo sapiens) (UniProt Q9UM47); experiment: NOTCH3 binders on small-molecule microarray, primary screen, biochemical, 635/667 nm fluorescence (AID 1096); settings: NOTCH3 binding, 635 nm fluorescence, higher = more signal
[10] = small-molecule microarray binders of probe aEGFR, primary screen, biochemical, biotinylated probe, 635/667 nm fluorescence (AID 1097); settings: higher = more signal;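 note: probe is a biotinylated anti-EGFR antibody binding compounds printed on slides; score combines fluorescence near 667 nm and signal to noise of each spot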
[11] = test system: Plasmodium falciparum Sir2 (PF13_0152, Sir2A); experiment: pfSir2 binders on small-molecule microarrays, primary screen, biochemical, small-molecule microarray, 635 nm fluorescence (AID 1098); settings: small-molecule microarray binding, fluorescence 635 nm; higher = more signal;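 note: score merges spot fluorescence intensity with its signal-to-noise ratio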
[12] = small-molecule microarray binders of probe aDKK1, primary screen, biochemical, biotinylated probe, 635/667 nm fluorescence (AID 1099); settings: higher = more signal;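 note: score merges 667nm spot fluorescence with signal to noise across triplicate slides; reference of the scale not given here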
[13] = small-molecule microarray binders of probe aCHRDL2, primary screen, biochemical, biotinylated probe, 635/667 nm fluorescence (AID 1100); settings: higher = more signal
[14] = splicing luciferase reporter signal modulators, primary screen, spliceosome inhibition project, cell-based, HEK293, splice +/- reporter (AID 1101); settings: luminescence, 24 h, higher = more signal, called active from +8 up or from −8 down;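 note: HEK293 cells carrying a splicing-competent luciferase reporter gene; test concentration not given here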
[15] = target: Fibroblast growth factor 10 (Homo sapiens) (UniProt O15520); experiment: FGF10 binders on small-molecule microarrays, primary screen, biochemical, small-molecule microarray, 635 nm fluorescence (AID 1102); settings: FGF10 binding, fluorescence 635 nm, higher = more signal
[16] = test system: glycogen synthase kinase-3 (GSK3A per assay name; protocol says GSK3B); experiment: GSK3 binders on small-molecule microarrays, primary screen, biochemical, small-molecule microarray, 635 nm fluorescence, GSK3A (AID 1103); settings: small-molecule microarray binding, fluorescence 635 nm; higher = more signal; note: the record names both GSK3A and GSK3B
[17] = target: Epidermal growth factor receptor (Homo sapiens) (UniProt P00533); experiment: EGFR binders on small-molecule microarrays, primary screen, biochemical, small-molecule microarray, 635 nm fluorescence (AID 1104); settings: EGFR binding, higher = more signal;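 note: score merges 667 nm emission intensity with spot signal to noise over triplicate slides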
[18] = target: Follistatin-related protein 3 (Homo sapiens) (UniProt O95633); experiment: FSTL3 binders on small-molecule microarrays, primary screen, biochemical, small-molecule microarray, 635 nm fluorescence (AID 1105); settings: FSTL3 binding, higher = more signal;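 note: score merges emission near 667 nm and signal to noise per printed spot across three slides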
[19] = target: Dickkopf-related protein 1 (Homo sapiens) (UniProt O94907); experiment: DKK1 binders on small-molecule microarrays, primary screen, biochemical, small-molecule microarray, 635 nm fluorescence scan (AID 1106); settings: DKK1 binding, higher = more signal;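 note: score merges emission near 667 nm with signal to noise over three replicate slides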
[20] = test system: Inhibin beta A chain (activin A); experiment: INHBA (activin A) binders on microarrays, primary screen, biochemical, small-molecule microarray, 635 nm fluorescence scan (AID 1107); settings: small-molecule microarray binding, higher = more signal;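 note: mouse activin A protein probed at 4.33 µg/mL on printed slides; score merges bound-protein fluorescence near 667 nm with spot signal-to-noise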

Torsin-1A-interacting protein 2 (Homo sapiens), sequence (Q8NFQ8 whole entry, looked up): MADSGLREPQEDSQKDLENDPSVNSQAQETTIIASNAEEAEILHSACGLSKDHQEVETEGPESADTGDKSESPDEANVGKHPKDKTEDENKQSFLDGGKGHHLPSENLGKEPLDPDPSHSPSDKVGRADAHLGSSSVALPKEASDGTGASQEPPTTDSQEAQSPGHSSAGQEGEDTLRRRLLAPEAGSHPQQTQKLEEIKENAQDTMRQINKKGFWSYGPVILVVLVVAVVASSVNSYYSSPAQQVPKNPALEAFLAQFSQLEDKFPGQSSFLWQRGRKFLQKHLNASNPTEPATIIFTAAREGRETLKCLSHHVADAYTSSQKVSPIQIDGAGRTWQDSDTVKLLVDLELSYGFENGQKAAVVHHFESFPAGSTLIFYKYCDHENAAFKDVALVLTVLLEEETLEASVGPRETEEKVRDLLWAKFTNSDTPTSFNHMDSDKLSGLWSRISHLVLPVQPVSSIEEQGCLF
Dickkopf-related protein 1 (Homo sapiens), sequence (O94907 whole entry, looked up): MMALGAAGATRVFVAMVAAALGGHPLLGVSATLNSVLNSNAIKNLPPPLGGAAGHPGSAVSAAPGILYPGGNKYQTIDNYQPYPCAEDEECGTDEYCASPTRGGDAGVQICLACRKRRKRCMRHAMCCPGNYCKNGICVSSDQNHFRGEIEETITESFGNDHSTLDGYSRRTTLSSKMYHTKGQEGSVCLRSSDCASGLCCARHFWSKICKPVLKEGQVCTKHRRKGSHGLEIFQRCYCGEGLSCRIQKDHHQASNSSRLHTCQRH
Follistatin-related protein 3 (Homo sapiens), sequence (O95633 whole entry, looked up): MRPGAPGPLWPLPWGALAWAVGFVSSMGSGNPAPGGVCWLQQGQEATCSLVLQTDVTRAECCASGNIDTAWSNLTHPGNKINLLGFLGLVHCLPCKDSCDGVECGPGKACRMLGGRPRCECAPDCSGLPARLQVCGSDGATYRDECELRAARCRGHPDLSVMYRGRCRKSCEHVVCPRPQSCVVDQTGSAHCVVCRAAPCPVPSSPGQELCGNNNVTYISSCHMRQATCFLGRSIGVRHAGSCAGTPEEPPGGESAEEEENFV
Neurogenic locus notch homolog protein 3 (Homo sapiens), sequence (Q9UM47 whole entry, looked up): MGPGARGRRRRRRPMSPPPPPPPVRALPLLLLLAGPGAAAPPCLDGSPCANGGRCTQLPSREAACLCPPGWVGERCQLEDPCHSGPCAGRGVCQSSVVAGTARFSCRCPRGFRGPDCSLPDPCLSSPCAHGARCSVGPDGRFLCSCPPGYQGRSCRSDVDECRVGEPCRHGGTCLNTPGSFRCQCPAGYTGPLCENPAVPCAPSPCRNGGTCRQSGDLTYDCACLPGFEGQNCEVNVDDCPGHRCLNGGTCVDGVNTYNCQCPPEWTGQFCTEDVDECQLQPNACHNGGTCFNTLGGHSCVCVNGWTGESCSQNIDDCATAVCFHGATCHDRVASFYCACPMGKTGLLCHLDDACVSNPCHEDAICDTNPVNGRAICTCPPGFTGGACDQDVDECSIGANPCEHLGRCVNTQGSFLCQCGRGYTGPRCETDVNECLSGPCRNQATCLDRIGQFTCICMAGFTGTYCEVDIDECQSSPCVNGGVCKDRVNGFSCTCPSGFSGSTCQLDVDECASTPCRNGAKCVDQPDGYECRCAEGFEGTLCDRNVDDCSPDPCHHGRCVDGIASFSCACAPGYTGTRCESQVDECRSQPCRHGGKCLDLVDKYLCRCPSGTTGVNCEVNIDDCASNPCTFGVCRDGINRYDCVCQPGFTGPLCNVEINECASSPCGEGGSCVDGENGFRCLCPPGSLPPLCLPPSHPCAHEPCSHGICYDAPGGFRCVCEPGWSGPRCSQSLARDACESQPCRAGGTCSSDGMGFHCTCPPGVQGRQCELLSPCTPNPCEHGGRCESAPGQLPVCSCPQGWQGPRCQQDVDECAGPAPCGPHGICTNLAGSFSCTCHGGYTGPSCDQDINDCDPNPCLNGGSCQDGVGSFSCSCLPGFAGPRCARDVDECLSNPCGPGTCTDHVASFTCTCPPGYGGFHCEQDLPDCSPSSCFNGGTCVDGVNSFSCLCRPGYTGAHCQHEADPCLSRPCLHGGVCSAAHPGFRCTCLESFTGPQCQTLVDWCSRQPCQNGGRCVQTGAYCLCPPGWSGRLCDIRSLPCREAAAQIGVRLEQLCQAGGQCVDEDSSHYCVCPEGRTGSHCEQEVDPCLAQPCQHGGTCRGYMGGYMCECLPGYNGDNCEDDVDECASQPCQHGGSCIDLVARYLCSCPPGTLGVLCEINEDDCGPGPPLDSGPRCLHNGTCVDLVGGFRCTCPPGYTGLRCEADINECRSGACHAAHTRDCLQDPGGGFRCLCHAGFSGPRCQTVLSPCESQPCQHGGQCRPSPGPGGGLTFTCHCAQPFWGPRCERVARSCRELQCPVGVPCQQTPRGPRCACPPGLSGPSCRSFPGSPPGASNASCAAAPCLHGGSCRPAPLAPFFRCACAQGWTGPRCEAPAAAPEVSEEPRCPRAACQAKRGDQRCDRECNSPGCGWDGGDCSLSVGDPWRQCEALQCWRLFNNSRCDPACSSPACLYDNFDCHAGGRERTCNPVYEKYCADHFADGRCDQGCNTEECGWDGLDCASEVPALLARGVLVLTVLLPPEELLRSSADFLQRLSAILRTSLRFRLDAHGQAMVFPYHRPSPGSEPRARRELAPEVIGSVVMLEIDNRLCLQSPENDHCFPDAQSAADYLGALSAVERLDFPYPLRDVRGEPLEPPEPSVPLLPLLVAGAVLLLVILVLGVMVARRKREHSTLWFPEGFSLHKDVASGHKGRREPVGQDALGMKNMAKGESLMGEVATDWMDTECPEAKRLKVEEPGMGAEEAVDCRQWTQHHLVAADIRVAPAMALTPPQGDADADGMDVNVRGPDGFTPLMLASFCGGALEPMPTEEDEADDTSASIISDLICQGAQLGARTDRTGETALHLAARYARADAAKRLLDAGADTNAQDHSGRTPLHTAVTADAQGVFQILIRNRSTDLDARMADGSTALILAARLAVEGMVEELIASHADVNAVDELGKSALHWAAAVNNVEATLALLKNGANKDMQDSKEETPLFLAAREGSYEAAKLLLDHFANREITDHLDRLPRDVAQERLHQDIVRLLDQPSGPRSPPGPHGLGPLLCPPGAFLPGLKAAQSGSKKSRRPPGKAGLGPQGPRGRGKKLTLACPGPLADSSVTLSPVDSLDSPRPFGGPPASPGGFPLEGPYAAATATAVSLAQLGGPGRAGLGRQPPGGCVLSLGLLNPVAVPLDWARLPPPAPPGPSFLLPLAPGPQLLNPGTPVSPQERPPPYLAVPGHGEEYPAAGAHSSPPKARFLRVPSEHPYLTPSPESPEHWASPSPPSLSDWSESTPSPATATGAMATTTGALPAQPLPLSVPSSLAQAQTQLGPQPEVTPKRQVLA
Epidermal growth factor receptor (Homo sapiens), sequence (P00533 whole entry, looked up): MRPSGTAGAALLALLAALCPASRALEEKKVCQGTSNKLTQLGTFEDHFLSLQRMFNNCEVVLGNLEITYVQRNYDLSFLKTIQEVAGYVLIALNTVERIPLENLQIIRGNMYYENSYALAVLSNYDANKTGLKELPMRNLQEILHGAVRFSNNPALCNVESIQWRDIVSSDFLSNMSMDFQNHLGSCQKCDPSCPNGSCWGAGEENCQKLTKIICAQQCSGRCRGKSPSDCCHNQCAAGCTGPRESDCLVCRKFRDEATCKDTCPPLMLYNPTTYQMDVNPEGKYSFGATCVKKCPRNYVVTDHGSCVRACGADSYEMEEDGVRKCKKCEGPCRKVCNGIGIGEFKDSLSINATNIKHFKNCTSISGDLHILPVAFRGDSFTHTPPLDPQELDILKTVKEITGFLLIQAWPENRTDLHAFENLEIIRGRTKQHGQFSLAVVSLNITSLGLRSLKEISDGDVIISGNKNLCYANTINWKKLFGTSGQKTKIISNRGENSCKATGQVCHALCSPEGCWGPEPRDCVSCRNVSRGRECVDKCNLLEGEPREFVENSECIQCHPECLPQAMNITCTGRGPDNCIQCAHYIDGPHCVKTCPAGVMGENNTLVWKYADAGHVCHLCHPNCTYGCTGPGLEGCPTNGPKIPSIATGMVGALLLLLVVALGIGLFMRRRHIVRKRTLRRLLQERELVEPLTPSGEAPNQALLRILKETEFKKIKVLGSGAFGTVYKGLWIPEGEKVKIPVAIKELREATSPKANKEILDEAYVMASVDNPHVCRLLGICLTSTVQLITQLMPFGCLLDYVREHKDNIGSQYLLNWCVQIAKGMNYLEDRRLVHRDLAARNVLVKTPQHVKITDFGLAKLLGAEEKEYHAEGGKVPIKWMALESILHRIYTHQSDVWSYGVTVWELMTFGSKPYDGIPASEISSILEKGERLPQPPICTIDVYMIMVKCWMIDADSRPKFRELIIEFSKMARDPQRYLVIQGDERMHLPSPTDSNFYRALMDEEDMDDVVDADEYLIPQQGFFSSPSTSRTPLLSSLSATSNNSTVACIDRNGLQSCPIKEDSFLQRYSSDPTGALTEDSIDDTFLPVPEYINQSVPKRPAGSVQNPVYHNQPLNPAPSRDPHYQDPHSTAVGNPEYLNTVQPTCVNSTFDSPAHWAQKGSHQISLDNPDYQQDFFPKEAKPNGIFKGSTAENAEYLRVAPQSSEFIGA
Fibroblast growth factor 10 (Homo sapiens), sequence (O15520 whole entry, looked up): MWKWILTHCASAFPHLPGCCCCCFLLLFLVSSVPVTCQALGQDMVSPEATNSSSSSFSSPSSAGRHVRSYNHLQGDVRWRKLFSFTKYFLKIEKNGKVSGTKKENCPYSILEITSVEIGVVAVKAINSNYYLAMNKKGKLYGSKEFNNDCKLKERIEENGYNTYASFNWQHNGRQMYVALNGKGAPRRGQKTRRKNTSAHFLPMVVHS

Row | Compound | composite z-score [1] | z-score [2] | z-score [3] | z-score [4] | composite z-score [5] | z-score [6] | composite z-score [7] | composite z-score [8] | composite z-score [9] | composite z-score [10] | composite z-score [11] | composite z-score [12] | composite z-score [13] | z-score [14] | composite z-score [15] | composite z-score [16] | composite z-score [17] | composite z-score [18] | composite z-score [19] | composite z-score [20]
1 | C=CCN1C(=O)[C@]2(O[C@H](CCO)[C@@H]([Si](C)(C)c3ccc(OC)cc3)[C@@H]2C)c2cc(NC(=O)[C@H](C)O)ccc21 | 1.53 | 0.83 (inactive) | -0.759 (inactive) | 1.31 (inactive) | 2.77 | 0.64 (inactive) | -0.166 | 0.392 | 1.02 | -0.151 | 1.45 | -0.191 | -0.159 | -1.26 (inactive) | 1.27 | 0.984 | -0.191 | 0.267 | 0.0607 | 0.197
2 | O=C(CS)NCCCCCCNC(=O)[C@H]1C[C@H]2C(=O)NCC(=O)N2[C@H]1c1ccc(O)cc1 | 0.16 | -0.408 (inactive) | 0.0177 (inactive) | 0.505 (inactive) | 1.46 | -0.449 (inactive) | -0.0903 | 0.384 | 0.0288 | -0.136 | 0.576 | -0.213 | 0.694 | -0.295 (inactive) | -0.175 | -0.607 | -0.606 | -0.46 | 0.22 | -0.58
3 | CCOC(=O)C1=CCC(c2ccc(C#N)cc2)N(S(=O)(=O)c2ccc(C)cc2)C1 (stereo not given) | 1.11 | -0.0764 (inactive) | 0.0767 (inactive) | 2.91 (inactive) | 2.64 | 0.394 (inactive) | 0.276 | -0.184 | 1.09 | -0.0297 | 1.13 | 1.22 | 1.05 | -0.415 (inactive) | 0.637 | 1.29 | 0.555 | 1.21 | -0.0007 | 0.2
4 | COCCOC(=O)N1C(=O)[C@@]2(c3cc(C#CCC(C(=O)OC)C(=O)OC)ccc31)[C@H](c1ccccc1OCCO)N1[C@H](c3ccccc3)[C@H](c3ccccc3)OC(=O)[C@H]1[C@@H]2C(=O)N1CCc2cc(OC)c(OC)cc2C1 | 1.56 | 0.502 (inactive) | 0.979 (inactive) | 3.89 (inactive) | 2.42 | 1.92 (inactive) | -0.0373 | 1.64 | 0.729 | 0.0637 | 1.24 | 0.176 | -0.131 | -0.988 (inactive) | 1.16 | 1.33 | 0.99 | 1.3 | 1.42 | 0.645
5 | O=C1OCCC=C[C@H]2OC34C=CCN(Cc5ccccc5)C(=O)[C@H]3N(CCCCCO)C(=O)[C@@H]4C12 (stereo not given in full) | 0.878 | 1.5 (inactive) | -0.0407 (inactive) | -0.188 (inactive) | 3.74 | 1.42 (inactive) | -0.171 | -0.748 | -0.483 | -0.252 | 1.96 | -0.285 | 0.672 | -0.34 (inactive) | -0.779 | 1.06 | -0.744 | -0.595 | -1.19 | 0.141
